# Laboratory results from paper PMC4552634, “A New Set of Chemical Starting Points with Plasmodium falciparum Transmission-Blocking Potential for Antimalarial Drug Discovery” (PLoS ONE, 2015).
# Screen size: about 13,000 compounds; about 3,200 (25%) showed an effect of 50% or more. This is one part of the list.
# Tested on: P. falciparum stage V gametocytes
# Design: BacTiter-Glo ATP luminescence viability of purified stage V gametocytes in 384-well plates, per cent inhibition versus DMSO
# Conditions: 48 h, 5 µM; inhibitor
row,SMILES,% Inhibition
1,COc1ccc2nc(C)cc(NN=Cc3ccccc3)c2c1 [TCMDC-123830],2.081%
2,COc1cc2c(cc1OC)C(C(=O)Nc1ccc(C(F)(F)F)cc1)C(c1cccs1)N(C)C2=O (stereo not drawn) [TCMDC-123797],62.6%
3,Cc1cccc2[nH]c(-c3ccc(-c4ccc(CNCC(C)C)cc4)cc3)nc12 [TCMDC-132803],16.22%
4,O=C(Nc1ccccc1)N(Cc1ccccc1-c1cccc(CNCCc2ccccc2)c1)C1CCN(Cc2ccccc2)CC1 [TCMDC-140580],102.3%
5,O=C(NCC1CCCCC1)c1cc(=O)c2ccccc2o1 [TCMDC-123621],8.117%
6,Cc1ccccc1Oc1nc2ccccc2nc1SCC(=O)NC(C)C [TCMDC-124733],-10.37%
7,Cc1nc(C)c(CC(=O)Nc2ccc(-c3cccc(-c4nc5c(C)cccc5[nH]4)c3)cc2)s1 [TCMDC-136998],88.79%
8,O=C(Nc1ccc(Cn2ncc(N3CCCNCC3)c(Cl)c2=O)cc1)Nc1cccc(SC(F)(F)F)c1 [TCMDC-133321],-32.98%
9,CC(=O)Oc1ccc(C(=O)Oc2ccccc2C#CC#N)cc1OC(C)=O [TCMDC-138111],22.32%
10,O=C(/C=C/c1ccc(Cl)c(Cl)c1)NCCCCCN1CCC(NC(=O)c2ccc([N+](=O)[O-])cc2)CC1 [TCMDC-135843],15.45%
11,O=C(CSc1ccc(Cl)cc1)NC1CCC(CN2CCC(c3c[nH]c4ccccc34)CC2)CC1 (stereo not drawn) [TCMDC-139953],-2.163%
12,O=S(=O)(c1cccc(C(F)(F)F)c1)N1CCC(CO)(Cc2cccc(C(F)(F)F)c2)CC1 [TCMDC-124606],41.83%
13,CC(C)(C)c1cc(C(=O)Nc2cccnc2)cc(C(=O)Nc2cccnc2)c1 [TCMDC-125788],-16.11%
14,Cc1cc(C)c(NC(=O)NC2CCN(CCCCCNC(=O)/C=C/c3ccc(Cl)c(Cl)c3)C2)c(C)c1 (stereo not drawn) [TCMDC-139529],92.72%
15,Cc1noc(NC(=O)c2sc3ccccc3c2O)c1C [TCMDC-124523],7.208%
16,Cc1cc(N[C@@H](Cc2ccccc2)C(=O)NCc2cccs2)nc(NCC2CCCCC2)n1 [TCMDC-134930],-30.67%
17,c1ccc(CN2CCCN(c3ccc4c(c3)CCN(Cc3ccc(-c5ncc[nH]5)cc3)CC4)CC2)cc1 [TCMDC-136549],6.085%
18,O=C(/C=C/c1c(Cl)cccc1Cl)NC1CCC(CN2CCC(Cc3cc4ccccc4[nH]3)CC2)CC1 (stereo not drawn) [TCMDC-140233],51.23%
19,COc1cc(NC(=O)/C=C/c2ccccc2OC(F)(F)F)cc(OCCN2CCC(O)(c3ccccc3)CC2)c1 [TCMDC-140935],-5.416%
20,CN1CCC(C(=O)N(Cc2ccc(-c3ccc(CNCCc4ccccc4)cn3)cc2)Cc2cccc(F)c2)CC1 [TCMDC-141553],18.34%
21,O=C(Nc1cccc(N2CCC(NCc3cccnc3)CC2)c1)c1cccc(C(F)(F)F)c1 [TCMDC-124649],-0.3933%
